Data reported in PubChem BioAssay (Tox21).
Values joined by “and” are separate entries in the source; they are usually repeats but may differ in a detail not shown here. Identical values can stand only once. Records with an inconclusive call do not appear. More than one record can exist for a structure, and the calls need not agree. Active and inactive are the calls of the source. Unless noted, the call rests on the fitted dose curve; in most records, active means well fitted curve in the direction sought with a large enough effect in the repeat runs; inconclusive means weak or mixed curves; inactive means no such curve, though single readings can be large; an effect the other way counts as inactive or inconclusive.

Assays:
[1] = target: Acetylcholinesterase (Homo sapiens) (UniProt P22303); test: Acetylcholinesterase (AChE) small molecule antagonists: enzyme-based qHTS assay (AID 1347397; calls by dose curve; further: nearly all actives have a fitted effect of over 55% in size); conditions: Potency: AChE enzyme activity inhibition; outcome: AChE enzyme activity inhibition
Summary of the method: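 In this quantitative HTS, compounds from the Tox21 10K collection were preincubated 30 min at ambient temperature with recombinant human AChE dispensed at 50 mU/mL. Hydrolysis of acetylthiocholine was then followed for 10 min by DTNB colour development.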

[2] = target: Acetylcholinesterase (Homo sapiens) (UniProt P22303); test: Acetylcholinesterase (AChE) small molecule antagonists: fluorescence cell-based qHTS assay (AID 1347398; calls by dose curve; further: nearly all actives have a fitted effect of over 50% in size); conditions: Potency: AChE activity; outcome: AChE activity
Summary of the method: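 Cells (SH-SY5Y) attached overnight, were dosed with compound or DMSO vehicle for 30 min at 37 C, and then incubated 40 min at room temperature with acetylthiocholine and Thiolite Green; green fluorescence indexed AChE activity.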

[3] = target: Cytochrome P450 2C19 (Homo sapiens) (UniProt P33261); test: Cytochrome P450 Family 2 Subfamily C Member 19 (CYP2C19) small molecule antagonists: luciferase reporter qHTS assay (AID 1671197); further: nearly all actives have a fitted effect of over 65% in size; further: potency means the concentration at half of the fitted maximal effect; on activity change, negative = inhibition: series mostly up to about 120 µM
Summary of the method: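 Enzyme-substrate mix with proluciferin substrate (P450-Glo CYP2C19 system) preincubated with compounds 10 min at room temperature; NADPH regeneration solution added, 37C for 1 h; detection reagent stops reaction, luminescence read after 20 min. Ketoconazole positive control.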

[4] = target: Cytochrome P450 1A2 (Homo sapiens) (UniProt P05177); test: Cytochrome P450 Family 1 Subfamily A Member 2 (CYP1A2) small molecule antagonists: luciferase reporter qHTS assay (AID 1671199); further: nearly all actives have a fitted effect of over 50% in size; further: potency means the concentration at half of the fitted maximal effect; on activity change, negative = inhibition: series mostly up to about 120 µM
Summary of the method: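 Luminescence from luciferin formed by CYP1A2 from a proluciferin substrate, read 20 min after detection reagent. Compound was pre-incubated 10 min with enzyme-substrate, and reaction started with NADPH regeneration solution for 1 h at room temperature; furafylline control.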

[5] = target: Voltage-gated inwardly rectifying potassium channel KCNH2 (Homo sapiens) (UniProt Q12809); test: Human Ether-a-go-go-Related Gene (hERG) channel small molecule antagonists: fluorescence cell-based qHTS assay (AID 1671200); further: nearly all actives have a fitted effect of over 50% in size; further: potency means the concentration at half of the fitted maximal effect;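 on activity change, negative = inhibition: hERG-expressing U2OS cells given a thallium stimulus after FluxOR II dye loading; series mostly up to about 77 µM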
Summary of the method: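 Quantitative HTS in hERG-U2OS cells: thallium entry through the channel reports activity, read as continuous 480/540 nm fluorescence over 2 min after stimulus addition.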

[6] = target: Cytochrome P450 3A4 (Homo sapiens) (UniProt P08684); test: Cytochrome P450 Family 3 Subfamily A Member 4 (CYP3A4) small molecule antagonists: luciferase reporter qHTS assay (AID 1671201); further: nearly all actives have a fitted effect of over 50% in size; further: potency means the concentration at half of the fitted maximal effect; on activity change, negative = inhibition: series mostly up to about 120 µM
Summary of the method: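 Inhibition of CYP3A4 is measured as loss of light: the enzyme converts a proluciferin substrate to luciferin, detected luminescently. Reaction ran 1 h at room temperature with NADPH regeneration after a 10 min compound preincubation.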

[7] = target: Acetylcholinesterase (Homo sapiens) (UniProt P22303); test: Acetylcholinesterase (AChE) small molecule antagonists: enzyme-based qHTS assay with human liver microsomes (AID 1347399; calls by dose curve; further: nearly all actives have a fitted effect of over 60% in size); conditions: Potency: qHTS inhibition; outcome: qHTS inhibition
Summary of the method: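 Recombinant human AChE (50 mU/mL in the enzyme mix) and human liver microsomes (0.25 mg/mL final) were preincubated with compound and NADPH (0.25 mg/mL final) for 30 min at 37 C. Acetylthiocholine/DTNB was then added; thiocholine was read colorimetrically after 10 min at room temperature.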

[8] = target: Cytochrome P450 2D6 (Homo sapiens) (UniProt P10635); test: Cytochrome P450 Family 2 Subfamily D Member 6 (CYP2D6) small molecule antagonists: luciferase reporter qHTS assay (AID 1671196); further: nearly all actives have a fitted effect of over 50% in size; further: potency means the concentration at half of the fitted maximal effect; on activity change, negative = inhibition: series mostly up to about 120 µM
Summary of the method: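 CYP2D6 activity was followed as luminescence from its luciferin product after a 1 h NADPH-driven reaction at room temperature. Enzyme-substrate mix and compound were pre-incubated for 10 min, and the signal was read 20 min after adding detection reagent.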

[9] = target: Cytochrome P450 2C9 (Homo sapiens) (UniProt P11712); test: Cytochrome P450 Family 2 Subfamily C Member 9 (CYP2C9) small molecule antagonists: luciferase reporter qHTS assay (AID 1671198); further: nearly all actives have a fitted effect of over 50% in size; further: potency means the concentration at half of the fitted maximal effect; on activity change, negative = inhibition: series mostly up to about 120 µM
Summary of the method: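 P450-Glo proluciferin substrate with CYP2C9 enzyme; 10 min RT preincubation, then NADPH regeneration 1 h at 37C; luciferin detection reagent 20 min RT, luminescence in relative luminescence units.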
On the % scale 0 is the no-effect control and ±100 the full control effect.

Chain of Acetylcholinesterase (Homo sapiens) (P22303 whole entry, looked up): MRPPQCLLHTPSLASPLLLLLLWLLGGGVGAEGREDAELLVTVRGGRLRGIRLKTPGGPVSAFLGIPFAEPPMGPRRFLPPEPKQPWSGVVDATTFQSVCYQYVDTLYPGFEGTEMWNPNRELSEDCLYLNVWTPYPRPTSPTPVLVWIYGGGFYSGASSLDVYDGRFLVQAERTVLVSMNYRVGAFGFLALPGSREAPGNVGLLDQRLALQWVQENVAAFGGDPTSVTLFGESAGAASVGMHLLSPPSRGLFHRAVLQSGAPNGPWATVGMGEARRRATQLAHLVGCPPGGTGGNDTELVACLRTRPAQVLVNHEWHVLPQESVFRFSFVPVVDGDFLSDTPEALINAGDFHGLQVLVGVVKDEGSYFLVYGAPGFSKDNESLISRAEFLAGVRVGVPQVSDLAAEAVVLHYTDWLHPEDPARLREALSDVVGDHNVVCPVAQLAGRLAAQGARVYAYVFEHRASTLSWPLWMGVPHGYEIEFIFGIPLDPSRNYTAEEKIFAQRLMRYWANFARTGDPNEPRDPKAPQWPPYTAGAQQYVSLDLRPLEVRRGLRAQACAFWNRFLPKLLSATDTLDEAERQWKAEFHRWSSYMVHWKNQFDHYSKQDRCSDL
Chain of Cytochrome P450 3A4 (Homo sapiens) (P08684 whole entry, looked up): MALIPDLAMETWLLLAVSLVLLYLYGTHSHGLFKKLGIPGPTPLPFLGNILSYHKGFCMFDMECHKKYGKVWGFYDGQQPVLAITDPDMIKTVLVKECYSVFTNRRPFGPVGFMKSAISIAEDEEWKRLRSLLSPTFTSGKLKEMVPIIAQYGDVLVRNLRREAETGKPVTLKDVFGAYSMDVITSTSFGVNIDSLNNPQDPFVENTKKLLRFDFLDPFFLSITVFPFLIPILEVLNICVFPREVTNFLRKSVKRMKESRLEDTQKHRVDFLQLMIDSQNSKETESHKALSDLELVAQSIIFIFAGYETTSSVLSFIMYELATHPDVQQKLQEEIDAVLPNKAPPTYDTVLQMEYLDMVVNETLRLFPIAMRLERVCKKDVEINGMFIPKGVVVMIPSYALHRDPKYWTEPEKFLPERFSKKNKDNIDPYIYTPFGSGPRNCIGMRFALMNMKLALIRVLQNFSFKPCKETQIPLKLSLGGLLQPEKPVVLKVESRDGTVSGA
Chain of Cytochrome P450 2C19 (Homo sapiens) (P33261 whole entry, looked up): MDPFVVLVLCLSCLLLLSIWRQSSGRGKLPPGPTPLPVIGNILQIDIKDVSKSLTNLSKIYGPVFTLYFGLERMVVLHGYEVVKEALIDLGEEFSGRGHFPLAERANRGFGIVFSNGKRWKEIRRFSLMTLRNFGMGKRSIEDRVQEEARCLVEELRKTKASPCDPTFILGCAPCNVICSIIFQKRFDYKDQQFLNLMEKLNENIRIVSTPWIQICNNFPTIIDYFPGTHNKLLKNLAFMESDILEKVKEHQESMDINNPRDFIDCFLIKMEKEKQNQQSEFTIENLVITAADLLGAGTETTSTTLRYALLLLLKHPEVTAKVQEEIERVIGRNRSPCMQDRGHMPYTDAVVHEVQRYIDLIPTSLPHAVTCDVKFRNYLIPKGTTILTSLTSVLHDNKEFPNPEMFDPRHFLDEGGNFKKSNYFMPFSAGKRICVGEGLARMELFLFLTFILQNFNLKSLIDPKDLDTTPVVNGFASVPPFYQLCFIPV
Chain of Voltage-gated inwardly rectifying potassium channel KCNH2 (Homo sapiens) (Q12809 whole entry, looked up): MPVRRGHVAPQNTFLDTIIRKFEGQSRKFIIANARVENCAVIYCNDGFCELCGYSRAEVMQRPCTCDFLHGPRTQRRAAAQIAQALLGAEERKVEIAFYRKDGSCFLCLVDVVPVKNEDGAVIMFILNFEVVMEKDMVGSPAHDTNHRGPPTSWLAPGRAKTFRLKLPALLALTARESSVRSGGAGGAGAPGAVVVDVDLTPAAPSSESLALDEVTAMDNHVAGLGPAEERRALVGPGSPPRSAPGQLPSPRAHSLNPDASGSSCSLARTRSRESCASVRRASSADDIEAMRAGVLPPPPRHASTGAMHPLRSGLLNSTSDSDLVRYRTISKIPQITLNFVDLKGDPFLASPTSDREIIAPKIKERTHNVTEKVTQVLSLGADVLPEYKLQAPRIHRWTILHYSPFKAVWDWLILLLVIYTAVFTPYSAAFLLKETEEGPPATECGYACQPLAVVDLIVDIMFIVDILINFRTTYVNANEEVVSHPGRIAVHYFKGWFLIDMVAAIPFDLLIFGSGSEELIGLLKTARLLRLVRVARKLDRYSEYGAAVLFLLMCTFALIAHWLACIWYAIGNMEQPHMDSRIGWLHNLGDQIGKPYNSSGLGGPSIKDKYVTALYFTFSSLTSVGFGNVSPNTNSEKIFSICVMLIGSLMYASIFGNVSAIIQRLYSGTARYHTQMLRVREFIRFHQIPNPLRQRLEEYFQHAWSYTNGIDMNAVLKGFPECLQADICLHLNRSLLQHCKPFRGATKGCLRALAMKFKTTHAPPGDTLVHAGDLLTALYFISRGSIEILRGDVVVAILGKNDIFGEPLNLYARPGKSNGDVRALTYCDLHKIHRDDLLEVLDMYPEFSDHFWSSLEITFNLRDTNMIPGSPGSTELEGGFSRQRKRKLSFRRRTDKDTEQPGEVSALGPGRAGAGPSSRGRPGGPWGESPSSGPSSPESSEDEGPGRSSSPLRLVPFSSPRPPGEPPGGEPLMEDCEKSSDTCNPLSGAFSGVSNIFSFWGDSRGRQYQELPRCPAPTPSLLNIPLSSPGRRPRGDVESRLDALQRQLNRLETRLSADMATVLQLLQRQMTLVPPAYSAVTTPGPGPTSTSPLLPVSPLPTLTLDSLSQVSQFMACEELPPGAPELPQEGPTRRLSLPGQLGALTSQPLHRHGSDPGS
Chain of Cytochrome P450 1A2 (Homo sapiens) (P05177 whole entry, looked up): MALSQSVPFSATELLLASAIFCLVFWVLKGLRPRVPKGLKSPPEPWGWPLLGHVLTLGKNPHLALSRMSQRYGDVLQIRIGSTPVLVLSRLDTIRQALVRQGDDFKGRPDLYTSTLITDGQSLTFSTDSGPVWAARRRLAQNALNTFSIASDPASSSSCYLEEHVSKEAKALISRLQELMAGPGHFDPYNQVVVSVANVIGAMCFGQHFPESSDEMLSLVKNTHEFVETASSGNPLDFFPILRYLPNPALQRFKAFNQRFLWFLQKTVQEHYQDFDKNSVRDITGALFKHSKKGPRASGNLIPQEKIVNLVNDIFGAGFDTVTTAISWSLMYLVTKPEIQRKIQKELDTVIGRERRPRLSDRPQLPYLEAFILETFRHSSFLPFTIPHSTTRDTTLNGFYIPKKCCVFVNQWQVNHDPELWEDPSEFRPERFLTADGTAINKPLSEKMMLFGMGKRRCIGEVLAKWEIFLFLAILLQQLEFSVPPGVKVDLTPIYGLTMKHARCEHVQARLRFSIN
Chain of Cytochrome P450 2C9 (Homo sapiens) (P11712 whole entry, looked up): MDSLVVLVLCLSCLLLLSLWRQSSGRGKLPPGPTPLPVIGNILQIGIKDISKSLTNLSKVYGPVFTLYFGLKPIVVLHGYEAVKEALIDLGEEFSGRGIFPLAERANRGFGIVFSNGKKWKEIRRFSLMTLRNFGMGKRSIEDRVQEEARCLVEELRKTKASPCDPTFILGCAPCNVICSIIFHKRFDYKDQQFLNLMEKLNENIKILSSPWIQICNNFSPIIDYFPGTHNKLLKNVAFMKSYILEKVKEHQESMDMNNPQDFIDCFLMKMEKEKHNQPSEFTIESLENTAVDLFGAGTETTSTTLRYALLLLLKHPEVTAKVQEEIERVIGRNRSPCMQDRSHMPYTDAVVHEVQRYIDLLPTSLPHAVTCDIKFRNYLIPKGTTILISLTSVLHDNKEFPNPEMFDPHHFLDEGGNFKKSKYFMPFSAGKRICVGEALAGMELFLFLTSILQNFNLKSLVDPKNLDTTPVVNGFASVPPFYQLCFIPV
Chain of Cytochrome P450 2D6 (Homo sapiens) (P10635 whole entry, looked up): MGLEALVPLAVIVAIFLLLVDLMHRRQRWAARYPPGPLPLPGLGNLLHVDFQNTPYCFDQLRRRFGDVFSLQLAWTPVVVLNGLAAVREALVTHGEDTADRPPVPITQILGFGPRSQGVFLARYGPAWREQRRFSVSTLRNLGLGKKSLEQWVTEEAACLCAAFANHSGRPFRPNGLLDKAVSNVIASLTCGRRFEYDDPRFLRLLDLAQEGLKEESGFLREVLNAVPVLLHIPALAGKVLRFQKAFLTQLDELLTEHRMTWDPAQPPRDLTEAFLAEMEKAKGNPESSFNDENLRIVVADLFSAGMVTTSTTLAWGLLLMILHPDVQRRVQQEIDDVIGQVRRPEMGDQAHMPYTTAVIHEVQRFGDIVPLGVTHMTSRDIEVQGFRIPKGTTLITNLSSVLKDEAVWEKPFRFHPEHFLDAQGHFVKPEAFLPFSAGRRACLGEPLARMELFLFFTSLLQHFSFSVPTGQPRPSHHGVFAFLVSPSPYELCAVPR

CC(=O)OCC1=C(C(=O)O)N2C(=O)[C@@H](N)[C@H]2SC1
inactive: activity change, negative = inhibition [1] -2.73% [at 23.6 µM] | activity change, negative = inhibition [2] -12.7% [at 23.8 µM] | activity change, negative = inhibition [5] 0.177% [at 15.8 µM] | activity change, negative = inhibition [6] -8.01% [at 23.6 µM]
active: Potency [3] 15.1 µM | Potency [4] 12 µM

CCOP(=S)(OCC)Oc1ccc(Cl)cc1Cl
active: Potency [3] 0.399 µM | Potency [9] 3.56 µM | Potency [4] 2.83 µM | Potency [6] 2.83 µM
inactive: Potency [1] | Potency [7] | Potency [8]

C#CC(C)(C)O
inactive: Potency [1] | Potency [7] | Potency [8] | Potency [3] | Potency [9] | Potency [5] | Potency [6]

CCCN1CCC[C@@H]2Cc3[nH]ncc3C[C@H]21
active: Potency [8] 30.9 µM
inactive: Potency [1] | Potency [7] | Potency [3] | Potency [4] | Potency [5] | Potency [6]

CC(Cc1ccccc1)NCCCCl (stereo unspecified)
inactive: Potency [1] | Potency [7] | Potency [3] | Potency [9] | Potency [4]
active: Potency [8] 1.74 µM | Potency [5] 15.1 µM

NCCOS(=O)(=O)O
inactive: Potency [1] | Potency [7] | Potency [8] | Potency [9] | Potency [4] | Potency [5] | Potency [6]

COc1cccc([C@@]2(O)CCCC[C@@H]2CN(C)C)c1
inactive: Potency [1] | Potency [2] | Potency [3] | Potency [4] | Potency [6]

COC[C@@H](NC(C)=O)C(=O)NCc1ccccc1
inactive: Potency [1] | Potency [7] | Potency [8] | Potency [3] | Potency [9]

C[C@]12C=CC(=O)C=C1CC[C@@H]1[C@@H]2CC[C@@]2(C)[C@H]1CC[C@]2(C)O
inactive: Potency [1] | Potency [7] | Potency [8] | Potency [3] | Potency [4]

CCCN1CCC[C@@H]2Cc3nc(N)ncc3C[C@H]21
active: Potency [8] 11 µM
inactive: Potency [1] | Potency [7] | Potency [3] | Potency [4]

O=[N+]([O-])CCO
inactive: Potency [1] | Potency [7] | Potency [8] | Potency [3] | Potency [4] | Potency [5] | Potency [6]

CC[C@H](O)C(C[C@H](C)N(C)C)(c1ccccc1)c1ccccc1
active: Potency [8] 1.44 µM
inactive: Potency [1] | Potency [7] | Potency [3] | Potency [4] | Potency [5]

NNCc1ccccc1
active: Potency [8] 11.5 µM | Potency [3] 36.2 µM | Potency [4] 12.9 µM
inactive: Potency [1] | Potency [7]

Cc1ccc(S(=O)(=O)N[C@@H](CCCCN)C(=O)CCl)cc1
active: Potency [8] 17.4 µM | Potency [3] 38.9 µM
inactive: Potency [7] | Potency [9] | Potency [4] | Potency [5]

CCSC(=O)Cl
inactive: Potency [1] | Potency [3] | Potency [9] | Potency [4] | Potency [5] | Potency [6]

C=CCC1(C(C)CC)C(=O)NC(=O)NC1=O (stereo unspecified)
inactive: Potency [1] | Potency [7] | Potency [8] | Potency [5]
active: Potency [4] 21.9 µM

CCC(C)C(C)(COC(N)=O)COC(N)=O (stereo unspecified)
inactive: Potency [1] | Potency [7] | Potency [8] | Potency [4] | Potency [5] | Potency [6]

COP(=O)(O)OC
active: Potency [4] 32.8 µM
inactive: Potency [1] | Potency [7] | Potency [9] | Potency [5] | Potency [6]

CCCCS(=O)(=O)Cl
inactive: Potency [1] | Potency [8] | Potency [9] | Potency [4] | Potency [5] | Potency [6]

NNC(N)=O
inactive: Potency [1] | Potency [7] | Potency [3] | Potency [6]
active: Potency [4] 36.5 µM

C=CCN1CC[C@]23CCCC[C@H]2[C@H]1Cc1ccc(O)cc13
inactive: Potency [9] | Potency [4]

BrCc1ccc(Br)cc1
inactive: Potency [7] | Potency [5] | Potency [6]

CC(C)(C)c1cc(O)ccc1O
active: Potency [3] 39.9 µM and 56.4 µM | Potency [9] 31.7 µM | Potency [4] 39.9 µM
inactive: Potency [1] | Potency [5] | Potency [6]
63.3 µM (active) and inactive: Potency [8]
